Here are results for 40 compounds from PubChem BioAssay (Tox21).

“And” between values parts separate entries of the source, which are not always exact repeats. Equal values may be shown once. Records with an inconclusive call do not appear. Values without a mark were called inactive. The source made the active and inactive calls. The call rests on the fitted dose curve.
On the % scale 0 is the no-effect control and ±100 the full control effect; potency means the concentration at half of the fitted maximal effect.

The nature of the assay: Nuclear factor erythroid 2-related factor 2/antioxidant responsive element (Nrf2/ARE) small molecule agonists: luciferase reporter gene qHTS assay in human keratinocytes (AID 1919969). Further: nearly all actives have a fitted effect of over 35% in size. Conditions: KeratinoSens HaCaT ARE-luciferase, luminescence, 24 h; series mostly up to 92.4 µM; activity, positive = activation: at the top concentration. An excerpt: National Center for Advancing Translational Sciences [NCATS]
Division of Preclinical Innovation [DPI]
U.S. Environmental Protection Agency [EPA]
National Institutes of Environmental Health Sciences [NIEHS]
National Toxicology Program [NTP]
U.S. Food and Drug Administration [FDA]
Oxidative stress has been implicated in the pathogenesis of a variety of diseases ranging from cancer to neurodegeneration. The antioxidant response element (ARE) signaling pathway plays an important role in the amelioration of oxidative stress. The KeratinoSens (Givaudan, Switzerland) is an in vitro test method which quantifies luciferase induction as a measure of activation of Keap1-Nrf2-antioxidationt/electrophile response element (ARE) dependant pathway in HaCaT human keratinocytes stably transfected with a selectable plasmid. The KeratinoSens assay is a cell-based assay with a reporter cell line to detect potential skin sensitizers by their ability to induce the Nrf2/ARE-response. The activation of the report gene under culture conditions can be detected by ONE-Glo Luciferase Assay System (Promega, Madison, WI). This cell line has been used to screen the Tox21 10K compound library to identify agonists that induce oxidative stress. The cytotoxicity of the Tox21 compound library against the KS-ARE cell line was tested in parallel by measuring the cell viability using CellTiter- Fluor assay system (Promega, Madison, WI) in the same wells.
HaCaT derived cell line KeratinoSens were dispensed at 1,500 cells/5uL/well in 1536-well white wall/solid bottom plates using a Multidrop Combi (ThermoFisher Scientific, Waltham, MA) dispenser. After the assay plates were incubated at 37 C/5% CO2 for 5 h, 23 nL of compounds dissolved in DMSO, positive controls or DMSO only was transferred to the assay plate by a pintool workstation (Kalypsys, San Diego, CA). The plates were incubated at 37 C/5% CO2 for 23 h, followed by addition of 1uL/well of CellTiter-Fluor reagent into the assay plates using a Flying Reagent Dispenser (Aurora Discovery, San Diego, CA) for cell viability readout that measures cytotoxicity. After 1 h incubation at 37 C/5% CO2 the fluorescence intensity was measured using a ViewLux (PerkinElmer, Shelton, CT) plate reader. Then 4uL/well of One-Glo were added using a Flying Reagent Dispenser. After the plates were incubated at room temperature for 30 min, the luminescence intensity in the assay plates was measured using ViewLux plate reader.
A general note: Reporter assays use an easily measured gene product as a stand-in for the process of interest.
`Fc1ccc(C(c2ccc(F)cc2)N2CCN(C/C=C/c3ccccc3)CC2)cc1`: the “activity, positive = activation” value is -42% [at 42.5 µM].

Regarding `Cc1oc(=O)oc1CN1CCN(c2cc3c(cc2F)c(=O)c(C(=O)O)c2n3C(C)S2)CC1` (stereo not given), the “activity, positive = activation” value was -4.72% [at 42.5 µM].

For `CN(C)CCOCCO`, the “activity, positive = activation” value is -7.76%.

`CC(C)N(C)C`: the “activity, positive = activation” value is -5.95%.

On to `O=C1CCCCCO1`, for which the “activity, positive = activation” value is 3.18%.

`CCCCCCCCNC(C)C(O)c1ccc(SC(C)C)cc1` (stereo not given): the “activity, positive = activation” value was -37.5% [at 42.5 µM].

With `CC(C)(C)c1cc(O)c(C(C)(C)C)cc1O`, the Potency was 15.4 µM (active).

Consider `CC(C)c1cccc(C(C)C)c1N1C(=O)c2ccc(O)cc2C1=O`, for which the “activity, positive = activation” value is 5.11%.

For `Cc1ncc([C@@H](CCCCCCc2ccc3c(n2)NCCC3)CC(=O)O)cn1`, the “activity, positive = activation” value was -6.3%.

For `CSc1ccc(Oc2ccc(S(N)(=O)=O)cc2CN(C)C)cc1C`, the “activity, positive = activation” value was -0.524%.

On to `CC(=O)c1ccc2c(c1)[C@H](NC(=O)c1ccc(F)cc1)[C@@H](O)C(C)(C)O2`, for which the “activity, positive = activation” value was -15%.

For the compound `O=C1OC2(c3ccc(O)cc3Oc3cc(O)ccc32)c2ccc(N=C=S)cc21`, the “activity, positive = activation” value was -1.21%.

`CCCCCCCCS(=O)(=O)O`: the “activity, positive = activation” value is -10%.

Consider `Cc1ccc(Br)cc1`, for which the “activity, positive = activation” value was 3.69%.

`CCN(Cc1cccnc1)C(=O)c1cccc(Cl)c1[C@]1(C)C(=O)N(Cc2ccc(OC)cc2OC)c2ccc(Cl)cc21`: the “activity, positive = activation” value was -0.699%.

On to `CCCNC(C)(C)COC(=O)c1ccccc1`, for which the “activity, positive = activation” value was 2.23% [at 42.5 µM].

In the case of `O=C(O)CNC(=O)c1ccccc1`, the “activity, positive = activation” value was 1.07% [at 42.5 µM].

With `C=CC(=O)NC(C)(C)C`, the “activity, positive = activation” value was -0.474%.

Regarding `Cc1c(Cl)c(=O)oc2cc(O)ccc12`, the “activity, positive = activation” value is 1.5%.

For the compound `CCC(CC)CO`, the “activity, positive = activation” value was 1.92%.

On to `O=C1NCCN1CCN1CCC(c2cn(-c3ccc(F)cc3)c3ccc(Cl)cc23)CC1`, for which the “activity, positive = activation” value was -37.4% [at 42.5 µM].

As for `CCCCCCCCCCCCCCCS(=O)(=O)Oc1ccccc1`, the “activity, positive = activation” value is 10.8% [at 42.5 µM].

As to `CC(=O)OCC(=O)NCCCOc1cccc(CN2CCCCC2)c1`, the “activity, positive = activation” value was 7.86% [at 42.5 µM].

Take `CC1=C(C=O)C(C)(C)CCC1`: the “activity, positive = activation” value was 1.76%.

Consider `CCCCN(CCCC)CCC(O)c1cc2c(Cl)cc(Cl)cc2c2cc(C(F)(F)F)ccc12` (stereo not given), for which the “activity, positive = activation” value was -43.6% [at 42.5 µM].

In the case of `CN1CCC(=C2c3ccccc3CCc3cccnc32)CC1`, the “activity, positive = activation” value was -6.09% [at 42.5 µM].

As for `CCCC(CC)CCCCCCCN` (stereo not given), the “activity, positive = activation” value is 0.535%.

On to `O=C1Cc2ccccc2N1c1c(Cl)cccc1Cl`, for which the “activity, positive = activation” value is 4.14%.

`N#Cc1nc(Cl)c(Cl)c(Cl)c1Cl`: the Potency is 2.43 µM (active).

Regarding `C[Si](C)(C)O[Si](O)(O)O`, the “activity, positive = activation” value is -7.61%.

Consider `CO[Si](C)(OC)OC`, for which the “activity, positive = activation” value was -9.13%.

On to `Nc1ccc(/C=C/c2ccc(N)cc2S(=O)(=O)O)c(S(=O)(=O)O)c1`, for which the activity, positive = activation is -0.938% [at 0.349 µM].

In the case of `O=C1c2ccccc2C(=O)N1SC1CCCCC1`, the Potency is 21.7 µM (active) and 24.3 µM (active).

In the case of `O=C1NCCN1`, the “activity, positive = activation” value was -11.3%.

As to `NC(=O)c1c(Cl)cccc1Cl`, the “activity, positive = activation” value is -6.32%.

For the compound `CC(O)(c1ccc(Cl)cc1)c1ccc(Cl)cc1`, the “activity, positive = activation” value was -39.9%.

For `C/C(=C\c1ccc(C(=O)O)cc1)c1ccc2c(c1)C(C)(C)CCC2(C)C`, the “activity, positive = activation” value was -30.1% [at 42.5 µM].

For `CCCCCCOc1ccccc1C(N)=O`, the “activity, positive = activation” value is 24% [at 42.5 µM].

For `CCCCCCCCOC(=O)c1ccc(O)cc1`, the Potency result was “inactive”.

As for `CCOc1ccccc1OCC1CNCCO1` (stereo not given), the “activity, positive = activation” value was -0.239% [at 42.5 µM].
